Assay results published in PubChem BioAssay (NCI).
The panel holds about 83,000 compounds, 20% with a hit somewhere; the sample as a whole holds those more often.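 Testing used 96-well plates and a 48-hour single-concentration exposure. Example: -40 means 40% of the starting cells died.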 Values without a mark were called inactive. Active and inactive are the calls of the source. The calls were made as follows: active = growth percent below 10; inactive = the rest.

Experiments:
Assay in all cases: NCI-60 one-dose screen, 48 h (100 = growth as untreated, 0 = no growth, -100 = all killed)
Conditions in all cases: 10 µM unless noted
[1] = system: SK-MEL-2 melanoma
[2] = system: EKVX NSCLC
[3] = system: SN12C renal
[4] = system: UO-31 renal
[5] = system: TK-10 renal
[6] = system: ACHN renal
[7] = system: CAKI-1 renal
[8] = system: A498 renal
[9] = system: CCRF-CEM leukemia
[10] = system: MOLT-4 leukemia

Structure (SMILES) | growth [1] | growth [2] | growth [3] | growth [4] | growth [5] | growth [6] | growth [7] | growth [8] | growth [9] | growth [10]
CC1=C2[C@@H](CC1)[C@]1(C)O[C@@](c3ccccc3)(C[C@H]1OC(=O)CO)[C@H]2OC(=O)/C=C/c1ccccc1 | 91.9% | 83.4% | 41.4% | -8.71% (active) | 111% | 2.46% (active) | 72.2% | -78.1% (active) | 77.5% | 70.8%
C=CC(=O)Nc1ccc(Nc2nccc(-c3ccc(N4CCCC4)c(C#N)c3)n2)cc1 | -0.218% (active) | 66.6% | 41.4% | 21% | 26.1% | 19.6% | 18.7% | -36.9% (active) | 16.7% | -8.84% (active)
N#CC1CCc2c(c(-c3ccc4nc(N)sc4c3)nc3ccc4[nH]ncc4c23)C1 (stereo not given) | 51.7% | 64.8% | 62.5% | 31.2% | 41.6% | 29.6% | 11.3% | -3.66% (active) | 42.6% | 17.2%
CCOC(=O)/C=C1\S/C(=N\Nc2cc(=O)[nH]c3ccccc23)N(c2ccccc2)C1=O | 110% | 104% | 98.9% | 77.6% | 117% | 102% | 92.8% | 125% | 101% | 103%
C=C1C(=O)O[C@H]2[C@H]1CC/C(COC(=O)CSCSCC(=O)OC/C1=C/CC[C@@]3(C)O[C@H]3[C@H]3OC(=O)C(=C)[C@@H]3CC1)=C\CC[C@@]1(C)O[C@@H]21 | 59% | 15.9% | 5.07% (active) | -0.857% (active) | 15.3% | 7.98% (active) | 15.9% | 83.6% | -35% (active) | -15.3% (active)
O=C1/C(=C2\SC(=S)N(C3CC3)C2=O)SC(=S)N1C1CC1 | 102% | 95.9% | 92.5% | 77.4% | 108% | 97% | 91.3% | 106% | 105% | 103%
Fc1cccc(-c2ccc3c(c2)C2(CCNCC2)CN3)c1 | 102% | 96.6% | 94.9% | 88.2% | 114% | 100% | 96.1% | 102% | 119% | 91.7%
Nc1nc(N)c2c(n1)NC(c1cccc(Nc3ccnc4cc(C(F)(F)F)ccc34)c1)CC(c1ccccc1)=N2 (stereo not given) | 35.1% | 51.5% | 65.4% | 62.6% | 83.1% | 75.8% | 42.7% | 77.8% | 32.4% | 6.47% (active)
C/C(=N\O)c1ccc(NC(=O)CSc2nnc(-c3cc(-c4ccc(S(N)(=O)=O)cc4)nc4ccccc34)n2-c2ccccc2)cc1 | 84% | 77.3% | 78.6% | 85.3% | 80.8% | 95.9% | 55.6% | 39.7% | 40.5% | 32.3%
Cc1ccc(/C=C/C(=O)c2cccc(OCCCOc3cccc(C(=O)/C=C/c4ccc(C)cc4)c3)c2)cc1 | 105% | 80% | 79.6% | 64% | 120% | 78.6% | 68.1% | 86.4% | 73.6% | 85.1%
CN1CCN(c2ccc(NC(=O)c3cncnc3Nc3ccc(OCc4cccc(F)c4)c(Cl)c3)cc2)CC1 | 120% | 98.6% | 63.9% | 25% | 103% | 89.3% | 81.5% | 70.8% | 16.2% | 6.75% (active)
CN(C)S(=O)(=O)Oc1ccc(-c2sc3cc(OS(=O)(=O)N(C)C)ccc3c2C(=O)c2ccc(OCCN3CCCCC3)cc2)cc1 | 75.5% | 68.9% | 87.1% | 43.6% | 79% | 32.3% | 73.4% | 85.2% | 18.8% | 36.6%
CC1(C)N=C(N)N=C(N)N1c1cccc(CCc2ccccc2)c1 | 50.3% | 67.2% | 32.4% | 98.5% | 38.7% | 105% | 107% | 82.7% | 30.5% | 30.5%
COc1ccc(C(=O)/C=C/c2ccc(N3CCCCC3)cc2)cc1OC | 103% | 92.8% | 90.5% | 73.4% | 110% | 100% | 90.4% | 87.2% | 81.5% | 88.7%
N#Cc1cccc(C2C3=C(COC3=O)N(CCO)c3cc4c(cc32)CCC4)c1 (stereo not given) | 24.5% | 41.4% | 34.3% | 39% | 54.2% | 26% | 34.7% | -6.54% (active) | 7.42% (active) | 13.5%
CC(C)(C)n1cc(-c2ccnc(NCCCNS(=O)(=O)c3cccc4ccccc34)c2)c(-c2cccc(F)c2)n1 | 107% | 68.6% | 73.3% | 65.9% | 97% | 91.5% | 94.3% | 29.2% | 56.9% | 57.9%
CO[C@H](C(=O)[C@@H](O)[C@@H](C)O)[C@@H]1Cc2cc3cc(O[C@H]4C[C@@H](O[C@H]5C[C@@H](O)[C@H](O)C(C)O5)[C@H](O)C(C)(O)O4)cc(O)c3c(O)c2C(=O)[C@H]1O[C@H]1C[C@@H](O[C@H]2C[C@@H](O[C@H]3C[C@@H](OC)[C@H](O)C(C)O3)[C@@H](O)C(C)O2)[C@H](O)C(C)O1 (stereo not given in full) | -54.9% (active) | 34.7% | 20.5% | 41.7% | 37% | 25.9% | 68.9% | -30.9% (active) | 54.5% | 37.9%
O=C(c1c[nH]c2ccccc12)c1n[nH]c(=S)n1-c1cccc(Br)c1 | 85.9% | 70.9% | 96.3% | 86.6% | 106% | 100% | 77.2% | 118% | 90.6% | 90.2%
Cc1ccc(C2CC(c3nc(-c4ccc(Cl)cc4)oc3C)=NN2C(=O)c2ccncc2)cc1 (stereo not given) | 92.9% | 91.3% | 86.8% | 58.2% | 106% | 87.3% | 69.2% | 82.6% | 90.7% | 64.7%
C=CC(=O)Nc1ccc(Oc2nccc(Nc3nnc(-c4ccc(C)cc4)s3)n2)cc1 | 79.4% | 103% | 84% | 55.7% | 135% | 68.5% | 41.1% | 83.3% | 50.5% | 68.6%
CC1(C)[C@@H](O[C@@H]2OC[C@@H](O[C@@H]3O[C@H](CO)[C@@H](O)[C@H](O)[C@H]3O[C@@H]3OC[C@@H](O)[C@H](O)[C@H]3O)[C@H](O)[C@H]2O[C@@H]2O[C@H](CO)[C@@H](O)[C@H](O)[C@H]2O)CC[C@]2(C)[C@H]3CC[C@]45OC[C@@]6(CC[C@](C)(C=O)C[C@H]64)[C@H](O)C[C@@]5(C)[C@]3(C)CC[C@@H]12 | -90.2% (active) | -65.4% (active) | -72.6% (active) | -88.7% (active) | -92.2% (active) | -93.7% (active) | -91.5% (active) | -89.9% (active) | -40.9% (active) | -53.5% (active)
CC(C)(C)n1cc(-c2ccnc(NCCCNS(=O)(=O)c3ccc(C(F)(F)F)cc3)c2)c(-c2cccc(F)c2)n1 | 93.6% | 78.7% | 82.8% | 78% | 108% | 85.7% | 90.3% | 92.5% | 73.8% | 65.3%
